This passage reports residual activity results from ChEMBL document CHEMBL2218924, “A broad activity screen in support of a chemogenomic map for kinase signalling research and drug discovery” (Biochem J, 2013).

Death-associated protein kinase 1 (Homo sapiens), sequence (P53355 whole entry, looked up): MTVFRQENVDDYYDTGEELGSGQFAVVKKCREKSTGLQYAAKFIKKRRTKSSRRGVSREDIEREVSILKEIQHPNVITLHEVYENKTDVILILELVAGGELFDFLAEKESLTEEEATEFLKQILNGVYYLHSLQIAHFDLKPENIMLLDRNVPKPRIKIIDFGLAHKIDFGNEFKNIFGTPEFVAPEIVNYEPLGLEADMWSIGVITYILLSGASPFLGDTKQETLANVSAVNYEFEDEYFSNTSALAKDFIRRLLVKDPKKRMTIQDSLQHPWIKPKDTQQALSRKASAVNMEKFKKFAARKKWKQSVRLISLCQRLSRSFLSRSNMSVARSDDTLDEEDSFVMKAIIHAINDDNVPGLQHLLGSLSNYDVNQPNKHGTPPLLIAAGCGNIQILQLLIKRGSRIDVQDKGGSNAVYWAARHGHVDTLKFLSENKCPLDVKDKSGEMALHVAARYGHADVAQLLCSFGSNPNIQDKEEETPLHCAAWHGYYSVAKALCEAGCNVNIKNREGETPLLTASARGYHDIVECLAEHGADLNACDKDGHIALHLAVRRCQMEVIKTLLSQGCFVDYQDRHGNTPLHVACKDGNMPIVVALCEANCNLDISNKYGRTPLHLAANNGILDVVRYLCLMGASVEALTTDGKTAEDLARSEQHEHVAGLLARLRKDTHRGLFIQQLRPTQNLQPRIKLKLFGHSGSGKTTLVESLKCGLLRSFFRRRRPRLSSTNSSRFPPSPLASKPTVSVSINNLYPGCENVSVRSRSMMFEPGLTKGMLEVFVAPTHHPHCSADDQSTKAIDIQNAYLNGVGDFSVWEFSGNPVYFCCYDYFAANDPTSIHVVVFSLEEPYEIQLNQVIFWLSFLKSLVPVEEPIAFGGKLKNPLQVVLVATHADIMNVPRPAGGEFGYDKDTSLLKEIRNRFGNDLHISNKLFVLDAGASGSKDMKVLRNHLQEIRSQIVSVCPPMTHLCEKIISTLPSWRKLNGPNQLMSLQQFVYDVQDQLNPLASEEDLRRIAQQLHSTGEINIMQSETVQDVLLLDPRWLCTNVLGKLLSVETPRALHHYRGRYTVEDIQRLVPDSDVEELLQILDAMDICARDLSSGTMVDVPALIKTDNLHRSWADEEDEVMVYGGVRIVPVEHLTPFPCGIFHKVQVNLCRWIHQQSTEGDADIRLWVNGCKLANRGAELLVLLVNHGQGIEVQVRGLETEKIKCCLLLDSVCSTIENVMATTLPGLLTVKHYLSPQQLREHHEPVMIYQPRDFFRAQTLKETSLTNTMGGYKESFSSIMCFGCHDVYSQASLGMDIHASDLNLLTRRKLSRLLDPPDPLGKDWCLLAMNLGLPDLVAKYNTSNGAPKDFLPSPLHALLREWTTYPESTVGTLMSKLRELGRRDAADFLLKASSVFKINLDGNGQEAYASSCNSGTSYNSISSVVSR

This test has as its target Death-associated protein kinase 1 (Homo sapiens) (UniProt P53355). The settings on record: at 1 µM.
By residual activity is commonly meant the signal under treatment as a percentage of the control signal. As for `COc1cc2ncnc(N3CCN(C(=O)Nc4ccc(Oc5ccccc5)cc4)CC3)c2cc1OC`, the residual activity amounted to 90%.

`N#C/C(=C(\N)Sc1ccc(N)cc1)c1ccccc1C(F)(F)F`: the residual activity was 84%.

In the case of `O=c1c2ccccc2[nH]c(=S)n1CCN1CCC(=C(c2ccc(F)cc2)c2ccc(F)cc2)CC1`, the residual activity was 106%.

With `Oc1ccc(Nc2nc(-c3ccc(Cl)cc3)cs2)cc1`, the residual activity came to 90%.

Consider `CC(C)n1cnc2c(NCc3ccccc3)nc(NCCCO)nc21`, for which the residual activity came to 83%.

With `O=C1NC(=O)/C(=C\c2ccc3nccnc3c2)S1`, the residual activity amounted to 87%.

Turning to `O=C(O)c1ccc2c3c1cccc3c(=O)n1c3ccccc3nc21`, the residual activity was determined as 79%.

With `CC(C)(C)n1nc(Cc2cccc3ccccc23)c2c(N)ncnc21`, the residual activity stood at 86%.

On to `O=C(CCCc1ccc(-c2ccccc2F)cc1)Nc1ccc(O)cc1`, for which the residual activity was determined as 95%.

As to `O=C(Nc1cccc(Nc2cc(Nc3cccc(C(F)(F)F)c3)ncn2)c1)C1CC1`, the residual activity was found to be 109%.

In the case of `O=C1Nc2ccccc2/C1=C1/Nc2ccccc2/C1=N\OCCC(O)CO` (configuration not stated), the residual activity was found to be 81%.

`COc1cc2ncnc(Nc3ccc(NC(=O)c4ccccc4)cc3)c2cc1OC`: the residual activity amounted to 95%.

Consider `Oc1c2ccccc2c2c3c(cccc13)N=N2`, for which the residual activity was 91%.

As to `Cc1cncc2cccc(S(=O)(=O)N3CCCN(C(=O)CN)C[C@H]3C)c12`, the residual activity was 88%.

`Nc1ncnc2c1c(-c1ccc(Oc3ccccc3)cc1)cn2C1CCCC1`: the residual activity was 91%.

Turning to `COc1cc2ncnc(Nc3cccc(Cl)c3)c2cc1OC`, the residual activity came to 104%.

Consider `CO[C@H]1C[C@@H]2CC[C@@H](C)[C@@](O)(O2)C(=O)C(=O)N2CCCC[C@H]2C(=O)O[C@H]([C@H](C)C[C@@H]2CC[C@@H](O)[C@H](OC)C2)CC(=O)[C@H](C)/C=C(\C)[C@@H](O)[C@@H](OC)C(=O)[C@H](C)C[C@H](C)/C=C/C=C/C=C/1C`, for which the residual activity was found to be 95%.
